# Among all 330,000 compounds or so, about 1,900 (0.58%) were called active. Inconclusive results (about 4%) are left out. Not all results are given here. Entries with a potency or affinity are not part of this list. A number with no mark means an inactive call. Cut-off read from the data, not from the text of the source: inconclusive = inhibition above about 70% without an active follow-up result; inactive = below that.
# Test: M. tuberculosis growth inhibition, HTS (AID 449762);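 note: bacterial growth assessed after seven days of incubation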
# Settings: M. tuberculosis H37Rv growth inhibition, 7H9 media; at 25 µM; stronger effect = higher value
row,Compound,inhibition [%]
1,CCCOC(=O)c1cccc(NC(=O)COc2ccc([N+](=O)[O-])cc2)c1,66.4
2,NC(=O)COc1ccc(Cc2ncc(C(F)(F)F)cc2Cl)cc1,5.51
3,CC(=O)C(C)Oc1ccc(Cc2ncc(C(F)(F)F)cc2Cl)cc1 (stereo not drawn),10.2
4,C=CCn1c(SCC(=O)c2c(N)n(C)c(=O)n(C)c2=O)nnc1-c1ccoc1C,2.92
5,CC(Sc1nnc(-c2cccnc2)n1N)C(=O)N1CCOCC1 (stereo not drawn),-0.03
6,COc1cc(C(=O)NCCC(=O)NCCN2CCCCCC2)cc(OC)c1OC,-5.5
7,CCCNS(=O)(=O)c1ccc(OCC(=O)NCCC2=CCCCC2)cc1,-5.92
8,COC(=O)COc1ccc(S(=O)(=O)NCCC2=CCCCC2)cc1,59.1
9,CC1CC(NS(=O)(=O)c2cc3c4c(c2)CCN4C(=O)CC3)CC(C)(C)C1 (stereo not drawn),12.2
10,O=c1[nH]cnc2c1c(-c1ccccc1)cn2-c1ccccc1,5.31
11,Cc1ccc(-n2cc(-c3ccccc3)c3c(=O)[nH]cnc32)cc1,8.81
12,COc1ccc(CCNC(=O)c2[nH]c(C)c(C(C)=O)c2C)cc1OC,-6.23
13,Cc1ccc(-c2nc3ccccc3[nH]2)cc1NC(=O)/C=C/c1ccco1,7.41
14,O=C(/C=C/c1ccco1)Nc1ccc(-c2nc3ccccc3[nH]2)cc1,-5.99
15,COC(=O)c1nnn(-c2nonc2N)c1CSc1ccccn1,-4.14
16,Cc1ccc(NC(=O)c2ccccc2SCC(=O)N2CCCC2)cc1S(=O)(=O)N(C)C,-1.08
17,COc1cccc(N(C(=O)Cn2nnc(-c3ccc(C)cc3)n2)C(C(=O)NC(C)(C)C)c2c[nH]c3ccccc23)c1 (stereo not drawn),-12.2
18,CC(C)(C)NC(=O)C(c1c[nH]c2ccccc12)N(C(=O)Cn1nnc(-c2ccc(Cl)cc2)n1)c1ccccc1F (stereo not drawn),2.56
19,Cc1cc([N+](=O)[O-])nn1CC(=O)Nc1cnc2ccccc2c1,-3.67
20,Cc1ccc(CCNC(=O)c2nn(C)c3c2CS(=O)(=O)c2ccccc2-3)cc1,3.98

row,Compound,inhibition [%]
1,CCOC(=O)C1CCN(C(=S)NC(=O)c2cccs2)CC1,0.89
2,O=C(NC(=S)N1CCCCC1)c1cccs1,4.84
3,Cn1c(-c2ccsc2)c(-c2cccs2)c2cc(-c3ccc4cc[nH]c4c3)ccc21,-1.89
4,Cc1ccc(NC(=O)C(c2ccccc2)N2CCN(C(=O)c3ccco3)CC2)cc1Cl (stereo not drawn),-11.9
5,Cc1nn(-c2nc3ccccc3s2)c(N)c1-c1ccc(Cl)cc1,1.29
6,Cc1nn(-c2nc3ccccc3[nH]2)c(=O)c2ccccc12,5.73
7,Cc1cc(C)nc(NS(=O)(=O)c2ccc(NS(=O)(=O)c3ccccc3)cc2)n1,-6.64
8,CC1(C)Cc2c(sc3c2C(=O)N(c2ccccc2)C2=NCCCN23)CO1,1.18
9,CCOC(=O)c1csc(NC(C)=O)n1,0.4
10,CCCC(=O)Nc1nc(C(=O)OCC)cs1,2.98
11,O=C(c1ccc(Cl)cc1)C1CCCN(Cc2cccc3cccnc23)C1 (stereo not drawn),9.96
12,O=C(CCCOc1ccc(Cl)cc1)Nc1cccc(C(=O)O)c1,7.01
13,O=C(OCCN1CCCCC1)c1cc2ccccc2o1,-14.3
14,O=C(OCCN1C(=O)c2ccccc2C1=O)c1ccco1,-9.08
15,COc1ccccc1/C=C/C=N/n1c(C2CCCCC2)n[nH]c1=S,0.81
16,CC(=O)c1ccc(N2CCN(C(=O)c3cc(-c4ccncc4)nc4ccc(Cl)cc34)CC2)cc1,7.21
17,Cc1cccc(CN2C(=O)/C(=C\c3ccc(C(=O)NCCN4CCOCC4)cc3)Sc3ccccc32)c1,49.5
18,CN1CCN(CCCNC(=O)c2ccc(/C=C3\Oc4ccccc4N(Cc4ccccc4F)C3=O)cc2)CC1,57.7
19,Cc1ccc(Cn2nc(C)c(NC(=O)CSc3n[nH]c(C)c3[N+](=O)[O-])c2C)cc1,-3.06
20,O=C(NC1CCN(C(=O)N2c3ccccc3Sc3ccccc32)CC1)c1ccco1,-19.1

row,Compound,inhibition [%]
1,O=C(NC1CCN(C(=O)N2c3ccccc3Sc3ccccc32)CC1)c1ccccc1Cl,62.3
2,Cc1sc2ncnc(SCC(=O)c3cccs3)c2c1C,-19.7
3,COC(=O)c1ccccc1NC(=O)c1cc2n(n1)C(C(F)F)CC(C(F)F)N2 (stereo not drawn),-2.91
4,O=C(CSc1nc2[nH]ncc2c(=O)[nH]1)NCc1ccccc1,-0.89
5,O=c1[nH]c(SCc2ccc(Cl)cc2)nc2ccccc12,4.03
6,CC1CC(C)CN(CCOc2ccccc2-c2ccccc2)C1 (stereo not drawn),3.01
7,O=C(COC(=O)c1ccc2c(c1)S(=O)(=O)N=C1CCCCCN12)NCCc1ccc(F)cc1,-6.19
8,COCC(=O)N(Cc1cc2ccc(C)cc2[nH]c1=O)c1ccc(C)cc1C,-1.78
9,Cc1ccc(-c2c(C#N)c(N)nc3c2CCCCCC3)o1,21.5
10,CSc1ccccc1NC(=O)CN(C)CC(=O)c1[nH]c(C)c(C(C)=O)c1C,-0.15
11,Cc1ccc(S(=O)(=O)N2CCN(C(=O)Cn3c(=O)oc4ccccc43)CC2)cc1,8.54
12,Cc1nc(-c2nc(-c3c(C(=O)NNC(=O)Nc4ccccc4)noc3C)cs2)cs1,-4.32
13,Cc1nc(-c2nc(-c3c(C(=O)NNC(=O)Nc4cccc(Cl)c4)noc3C)cs2)cs1,11.3
14,CC(=O)Nc1c(C(=O)NCc2ccccc2)nnn1Cc1ccccc1,-10.2
15,COc1ccc(N(CC(=O)Nc2ccccc2F)S(=O)(=O)c2ccc(C)c([N+](=O)[O-])c2)cc1,0.33
16,COc1ccc(N(CC(=O)Nc2ccc(Cl)cc2)S(=O)(=O)c2c(C)n[nH]c2C)cc1,2.17
17,COc1ccc(N(CC(=O)Nc2ccccc2C(=O)O)S(=O)(=O)c2ccc(C)c([N+](=O)[O-])c2)cc1,-2.79
18,COc1ccc(N(CC(=O)Nc2ccc(C)cc2C)S(=O)(=O)c2c(C)n[nH]c2C)cc1,6.74
